Data as given in PubChem BioAssay (NCATS).
Inconclusive results are not listed. Active and inactive are the calls of the source. Unless noted, calls follow the shape of the dose curve; as a rule, active = well fitted curve in the direction sought with a large enough effect; inconclusive = small, poorly fitted or top-dose-only effect, or another doubt; inactive = no such curve, though single readings can be large; an effect the other way counts as inactive or inconclusive.

Assays:
[1] = target: Lysosomal acid glucosylceramidase (Homo sapiens) (UniProt P04062); assay: Glucocerebrosidase-p2 (AID 348; in the data active = potency below about 10 µM; also: potency is read from the fitted curve at half-maximal effect); settings: purified GBA, blue fluorogenic substrate, 40 min
Summary of the method: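 Compounds titrated from 0.6 nM upwards against 0.2 nM enzyme in pH 5.9 citric acid/KH2PO4, taurocholate, tween-20; blue fluorogenic substrate 80 uM, 40 min room temperature, stopped and read Ex 365/Em 440 for AC50.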

[2] = AP1 Signaling Pathway (AID 357; active = well fitted curve in either direction with a large enough effect, not every such curve was filed as active; also: % is scaled to controls: 0 for no effect and ±100 for the full control effect); settings: ME-180 AP-1-bla reporter, EGF-induced, beta-lactamase ratio, 5 h; at 7.69 µM (top of the series) unless noted
Summary of the method: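 AP-1-bla ME-180 cells with beta-lactamase reporter under AP-1 response element, stimulated with EC50 EGF; compounds titrated, 5 hours at 37 degrees Celsius. CCF4 read at 460/530 nm ratio; positive and negative modulators judged by AC50.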

[3] = NFAT Signaling Pathway (AID 444; active = well fitted curve in either direction with a large enough effect, not every such curve was filed as active;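 also: carbachol stimulus at about its EC50 of 1 µM final; % is scaled to controls: 0 for no effect and ±100 for the full control effect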); settings: Jurkat NFAT-bla M1, carbachol, beta-lactamase ratio, 5 h; at 7.69 µM (top of the series) unless noted
Summary of the method: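 Read-out: CCF4 FRET ratio (460 nm/530 nm) after 1 h RT dye loading, used for %activity and AC50 from titration series. Cells: Jurkat NFAT-β-lactamase/M1 line, treated with compound plus 1 uM carbachol for 5 h, 37 °C.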

[4] = Stat Signaling Pathway (AID 446; active = well fitted curve in either direction with a large enough effect, not every such curve was filed as active;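 also: ME-180 cervical cancer cells given 40 pM IL-6 alongside compound; SIE-controlled beta-lactamase reporter measured as 460/530 nm FRET emission ratio; % is scaled to controls: 0 for no effect and ±100 for the full control effect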); settings: ME-180 SIE beta-lactamase reporter, IL-6 stimulated, 5 h; at 7.69 µM (top of the series) unless noted
Summary of the method: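 Screening format detects activators and inhibitors alike: ME-180 SIE-bla cells stimulated at 40 pM IL-6 for 5 hrs with compound, then dual-emission beta-lactamase read at 405 nm excitation.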

[5] = target: Glucocorticoid receptor (Homo sapiens) (UniProt P04150); assay: GR-GFP Redistribution (AID 450;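 active = compounds whose dose series gives a full or clear partial fitted curve of increased nuclear translocation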; also: potency is read from the fitted curve at half-maximal effect); settings: U2OS GR-GFP nuclear translocation, laser cytometry, 2 h
[6] = target: Glucocorticoid receptor (Homo sapiens) (UniProt P04150); assay: GR-EFC Redistribution (AID 451; calls by dose curve; also: potency is read from the fitted curve at half-maximal effect); settings: CHO-K1 GR-EFC translocation, beta-gal luminescence, 2 h
Summary of the method: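 Translocation of GR-ED fusion to nuclear EA restores b-gal, read by luminescence after 1 h room-temperature detection. Engineered CHO-K1 biosensor cells, 1,000/well, exposed 2 h at 37 C to titrations up to 46 uM final.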

[7] = target: Mitogen-activated protein kinase 10 (Mus musculus) (UniProt Q61831); assay: JNK3 AlphaScreen Assay (AID 530; active = well fitted curve in either direction with a large enough effect, not every such curve was filed as active;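 also: kinase came from lysate of stimulated human HepG2 cells; signal reports phosphorylation of biotinylated GST-cJun 1-79 at Ser73 with 10 µM ATP; % is scaled to controls: 0 for no effect and ±100 for the full control effect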); settings: JNK3 lysate, c-Jun phosphorylation; series mostly up to 57.1 µM
Summary of the method: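 Room-temperature AlphaScreen kinase assay; pre-activated HepG2 lysate as JNK3 source, biotin-GST-cJun(1-79) substrate, 10 uM ATP, compound 15 min preincubation.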

[8] = target: 3',5'-cyclic-AMP phosphodiesterase 4B (Homo sapiens) (UniProt Q07343); assay: qHTS Assay for Inhibitors of PDE-IV (AID 607; active = well fitted activation curve with a large enough effect in the main read-out, with a control signal flat, not every such curve was filed as active; also: % of control where 0% means no effect); settings: HEK293 ACTOne CNG channel cells, membrane potential fluorescence; series mostly up to 22.9 µM
Summary of the method: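 The readout is membrane depolarisation from a cAMP-sensing CNG channel, detected with a potential dye at ex 535/em 590. Cells were HEK293-derived (endogenous PDE-IV) at 1000 cells/well, titrated up to 22.9 uM final.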

[9] = qHTS Assay for Identification of Small Molecule Agonists for Hypoxia Response Element Signaling Pathway (AID 914; active = well fitted activation curve with a large enough effect in the signal ratio, with a control signal flat, not every such curve was filed as active; the % refers to the signal ratio; also: % of control where 0% means no effect); settings: ME-180 (cervical carcinoma) HRE-bla reporter, beta-lactamase ratio, CoCl2, 17 h; activation: stronger effect = higher value
Summary of the method: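 Read-out: CCF4 FRET ratio of 460nm to 530nm emission (excitation 405nm) after 2.5 hours at room temperature, taken from HRE-bla ME-180 cells that had been exposed to compound and EC50 CoCl2 for 17 hours.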

[10] = qHTS Assay for Lipid Storage Modulators (AID 1519; calls by dose curve); settings: Drosophila S3 cells, BODIPY lipid droplet/cell ratio, laser cytometry, cells loaded with oleic acid; for activity change, negative = inhibition: at 57.5 µM (top of the series)
Summary of the method: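 Cells seeded at 5,000 per well were treated with compounds over a concentration series and loaded with oleic acid (400 uM, as added). Lipid droplet fluorescence (488 nm excitation, 500-530 nm channel) was read by laser-scanning cytometry and normalized to 20 uM Triacsin C.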

[11] = target: Dual specificity protein kinase CLK4 (Homo sapiens) (UniProt Q9HAZ1); assay: qHTS Assay for Inhibitors of CDC-like Kinase 4 (Kinase-Glo Assay) (AID 1770); settings: recombinant Clk4, Kinase-Glo ATP depletion luminescence; series mostly up to 66.7 µM; also: nearly all actives have a fitted effect of over 65% in size; also: potency is read from the fitted curve at half-maximal effect
Summary of the method: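 Inhibition was judged from remaining ATP, measured by Ultra-Glo luciferase bioluminescence after Clk4 (25 nM) had acted on RS peptide at 1 uM ATP for 4.5 hours, room temperature.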

[12] = target: Dual specificity protein kinase CLK4 (Homo sapiens) (UniProt Q9HAZ1); assay: qHTS Assay for Inhibitors of CDC-like Kinase 4 (ADP-Glo Assay) (AID 1771); settings: recombinant CLK4, ADP-Glo luminescence; series mostly up to 80 µM; also: nearly all actives have a fitted effect of over 70% in size; also: potency is read from the fitted curve at half-maximal effect
Summary of the method: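 Clk4 (25 nM) was incubated 1 hr at room temperature with 100 uM RS repeat peptide and 1 uM ATP in buffer with 2 mM MgCl2, 0.5 mM EGTA, 2.5 mM DTT. ADP formed was quantified by ADP-Glo luminescence.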

[13] = target: Dual specificity protein kinase CLK4 (Homo sapiens) (UniProt Q9HAZ1); assay: qHTS Assay for Inhibitors of CDC-like Kinase 4 (ADP-FP Assay) (AID 1795); settings: Transcreener ADP fluorescence polarization; series mostly up to 50 µM;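 also: recombinant human CLK4 phosphorylating RS repeat peptide at 1 µM ATP; % is scaled to controls: 0 for no effect and ±100 for the full control effect; nearly all actives have a fitted effect of over 60% in size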
Summary of the method: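 Inhibition of ADP formation by 6.25 nM Clk4 is measured using 1 uM ATP and 100 uM RS repeat peptide over one hour. Produced ADP displaces a fluorescent tracer from antibody, lowering polarization.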

[14] = target: Ubiquitin carboxyl-terminal hydrolase 1 (Homo sapiens) (UniProt O94782); assay: Inhibitors of USP1/UAF1: Pilot qHTS (AID 504865); settings: purified USP1/UAF1, Ub-rhodamine cleavage fluorescence; series mostly up to 54.9 µM;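 also: rhodamine fluorescence freed from ubiquitin-rhodamine substrate followed over time; top concentration of the series differs between compounds; % is scaled to controls: 0 for no effect and ±100 for the full control effect; nearly all actives have a fitted effect of over 35% in size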
Summary of the method: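 Kinetic fluorescence assay: 1nM USP1/UAF1, 15 min compound preincubation, then 150nM Ub-Rho; 480/540 nm.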

[15] = Primary qHTS for small molecule stabilizers of the endoplasmic reticulum resident proteome: Secreted ER Calcium Modulated Protein (SERCaMP) assay (AID 1508630); settings: SH-SY5Y GLuc-SERCaMP (Gaussia luciferase released on ER calcium loss) secretion, thapsigargin, luminescence; series mostly up to 38.4 µM; also: % is scaled to controls: 0 for no effect and ±100 for the full control effect
Summary of the method: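 GLuc-SERCaMP-expressing SH-SY5Y cells, pretreated 16 h with compound, are challenged with thapsigargin to empty ER calcium stores; after 4 h, coelenterazine is added directly to the medium and luminescence is imaged.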

[16] = target: Cytochrome P450 3A4 (Homo sapiens) (UniProt P08684); assay: qHTS Assay for Activators of Cytochrome P450 3A4 (AID 885); settings: recombinant CYP3A4, Luciferin-PPXE luminescence, 60 min; series mostly up to 57.1 µM; also: nearly all actives have a fitted effect of over 65% in size
Summary of the method: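 Steps: enzyme/substrate mix dispensed; compound added, 10 min RT; NADPH regeneration solution added, 60 min RT; luciferin detection buffer stops reaction; 20 min later luminescence measured.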

[17] = measured here: cell count channel max response
[18] = measured here: lipid channel max response

Sequence of 3',5'-cyclic-AMP phosphodiesterase 4B (Homo sapiens) (Q07343 whole entry, looked up): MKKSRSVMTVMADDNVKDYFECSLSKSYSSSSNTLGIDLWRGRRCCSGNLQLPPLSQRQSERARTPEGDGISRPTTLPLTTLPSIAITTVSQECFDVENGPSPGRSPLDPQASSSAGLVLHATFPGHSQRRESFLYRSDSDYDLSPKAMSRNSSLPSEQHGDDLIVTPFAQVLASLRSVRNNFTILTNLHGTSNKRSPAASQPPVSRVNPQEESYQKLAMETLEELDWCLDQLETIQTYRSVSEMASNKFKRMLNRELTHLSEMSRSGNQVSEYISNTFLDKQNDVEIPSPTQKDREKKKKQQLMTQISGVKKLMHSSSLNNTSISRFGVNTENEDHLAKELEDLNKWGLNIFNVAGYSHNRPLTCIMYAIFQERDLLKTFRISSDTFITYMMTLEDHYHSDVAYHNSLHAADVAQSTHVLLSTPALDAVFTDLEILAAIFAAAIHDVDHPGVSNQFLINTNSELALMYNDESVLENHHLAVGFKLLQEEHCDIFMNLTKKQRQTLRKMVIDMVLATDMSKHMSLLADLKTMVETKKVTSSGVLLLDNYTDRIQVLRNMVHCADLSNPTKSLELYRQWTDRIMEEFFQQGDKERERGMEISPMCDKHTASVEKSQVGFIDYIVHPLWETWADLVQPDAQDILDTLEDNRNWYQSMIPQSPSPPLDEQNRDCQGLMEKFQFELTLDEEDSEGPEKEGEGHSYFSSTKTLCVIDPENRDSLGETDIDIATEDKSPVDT
Sequence of Lysosomal acid glucosylceramidase (Homo sapiens) (P04062 whole entry, looked up): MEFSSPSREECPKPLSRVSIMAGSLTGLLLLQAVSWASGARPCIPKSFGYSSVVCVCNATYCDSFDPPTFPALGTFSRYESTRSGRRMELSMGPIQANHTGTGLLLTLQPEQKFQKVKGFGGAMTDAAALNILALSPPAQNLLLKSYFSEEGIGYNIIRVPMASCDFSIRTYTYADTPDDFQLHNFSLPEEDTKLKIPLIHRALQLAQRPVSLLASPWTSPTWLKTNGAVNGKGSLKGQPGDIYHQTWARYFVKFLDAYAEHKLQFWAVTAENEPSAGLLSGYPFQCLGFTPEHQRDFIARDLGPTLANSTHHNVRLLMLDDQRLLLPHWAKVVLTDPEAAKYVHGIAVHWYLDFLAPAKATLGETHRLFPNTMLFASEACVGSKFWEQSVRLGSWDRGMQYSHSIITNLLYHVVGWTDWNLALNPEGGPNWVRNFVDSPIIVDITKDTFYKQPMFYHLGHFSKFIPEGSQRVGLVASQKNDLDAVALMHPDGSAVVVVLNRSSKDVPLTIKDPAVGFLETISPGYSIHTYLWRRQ
Sequence of Glucocorticoid receptor (Homo sapiens) (P04150 whole entry, looked up, the tested form may be a part): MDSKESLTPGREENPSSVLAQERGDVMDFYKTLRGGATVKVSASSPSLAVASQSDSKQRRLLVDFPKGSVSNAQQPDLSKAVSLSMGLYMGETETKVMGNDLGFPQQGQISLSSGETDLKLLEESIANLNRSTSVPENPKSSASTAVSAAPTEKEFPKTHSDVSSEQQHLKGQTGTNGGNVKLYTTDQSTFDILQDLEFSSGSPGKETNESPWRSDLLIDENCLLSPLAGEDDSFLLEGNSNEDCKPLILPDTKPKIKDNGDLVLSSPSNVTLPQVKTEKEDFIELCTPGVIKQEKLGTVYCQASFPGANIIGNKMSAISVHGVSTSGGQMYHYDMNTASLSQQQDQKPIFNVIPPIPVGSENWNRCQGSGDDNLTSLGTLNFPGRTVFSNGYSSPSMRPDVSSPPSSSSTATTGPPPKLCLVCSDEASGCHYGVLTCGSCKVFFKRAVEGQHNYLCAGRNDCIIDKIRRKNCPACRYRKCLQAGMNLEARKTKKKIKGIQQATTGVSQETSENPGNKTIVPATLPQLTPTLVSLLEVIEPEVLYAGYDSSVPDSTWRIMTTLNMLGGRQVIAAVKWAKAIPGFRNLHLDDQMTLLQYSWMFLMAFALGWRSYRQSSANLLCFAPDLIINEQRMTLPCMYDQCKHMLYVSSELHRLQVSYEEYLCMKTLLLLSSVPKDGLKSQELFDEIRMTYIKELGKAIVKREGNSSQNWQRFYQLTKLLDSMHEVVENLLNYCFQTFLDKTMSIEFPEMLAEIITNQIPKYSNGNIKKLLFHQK
Sequence of Ubiquitin carboxyl-terminal hydrolase 1 (Homo sapiens) (O94782 whole entry, looked up): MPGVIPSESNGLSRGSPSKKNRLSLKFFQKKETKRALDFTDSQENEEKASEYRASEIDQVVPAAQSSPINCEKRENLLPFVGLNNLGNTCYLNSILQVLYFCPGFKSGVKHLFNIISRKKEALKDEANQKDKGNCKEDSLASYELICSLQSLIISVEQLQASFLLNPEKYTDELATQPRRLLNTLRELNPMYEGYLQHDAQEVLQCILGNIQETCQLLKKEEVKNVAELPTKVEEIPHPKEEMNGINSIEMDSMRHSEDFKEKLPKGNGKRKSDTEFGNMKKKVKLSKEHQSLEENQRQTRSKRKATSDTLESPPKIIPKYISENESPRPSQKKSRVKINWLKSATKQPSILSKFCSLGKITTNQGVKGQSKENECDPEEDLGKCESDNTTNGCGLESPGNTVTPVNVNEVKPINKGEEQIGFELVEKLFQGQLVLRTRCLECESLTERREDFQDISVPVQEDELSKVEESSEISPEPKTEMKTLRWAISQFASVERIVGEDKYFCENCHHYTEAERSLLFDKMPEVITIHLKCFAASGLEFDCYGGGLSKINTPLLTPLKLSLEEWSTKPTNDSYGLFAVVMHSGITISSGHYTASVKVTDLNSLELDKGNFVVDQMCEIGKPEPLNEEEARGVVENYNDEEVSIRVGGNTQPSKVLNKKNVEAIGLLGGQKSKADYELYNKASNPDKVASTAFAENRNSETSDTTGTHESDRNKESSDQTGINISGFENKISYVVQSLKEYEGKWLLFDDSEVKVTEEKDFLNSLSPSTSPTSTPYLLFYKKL
Sequence of Dual specificity protein kinase CLK4 (Homo sapiens) (Q9HAZ1 whole entry, looked up): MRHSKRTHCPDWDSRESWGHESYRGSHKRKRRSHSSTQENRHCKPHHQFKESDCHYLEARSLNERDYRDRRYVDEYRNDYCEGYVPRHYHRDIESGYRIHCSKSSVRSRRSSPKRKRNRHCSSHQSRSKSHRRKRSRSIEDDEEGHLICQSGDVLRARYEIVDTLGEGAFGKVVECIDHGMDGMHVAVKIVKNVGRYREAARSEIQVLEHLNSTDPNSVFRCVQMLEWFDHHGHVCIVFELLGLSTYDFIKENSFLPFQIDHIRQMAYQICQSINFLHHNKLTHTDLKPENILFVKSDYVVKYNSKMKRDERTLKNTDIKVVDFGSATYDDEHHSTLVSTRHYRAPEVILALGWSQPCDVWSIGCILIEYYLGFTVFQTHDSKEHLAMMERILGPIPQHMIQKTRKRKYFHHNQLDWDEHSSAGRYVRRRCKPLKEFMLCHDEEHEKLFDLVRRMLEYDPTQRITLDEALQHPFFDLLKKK
Sequence of Cytochrome P450 3A4 (Homo sapiens) (P08684 whole entry, looked up): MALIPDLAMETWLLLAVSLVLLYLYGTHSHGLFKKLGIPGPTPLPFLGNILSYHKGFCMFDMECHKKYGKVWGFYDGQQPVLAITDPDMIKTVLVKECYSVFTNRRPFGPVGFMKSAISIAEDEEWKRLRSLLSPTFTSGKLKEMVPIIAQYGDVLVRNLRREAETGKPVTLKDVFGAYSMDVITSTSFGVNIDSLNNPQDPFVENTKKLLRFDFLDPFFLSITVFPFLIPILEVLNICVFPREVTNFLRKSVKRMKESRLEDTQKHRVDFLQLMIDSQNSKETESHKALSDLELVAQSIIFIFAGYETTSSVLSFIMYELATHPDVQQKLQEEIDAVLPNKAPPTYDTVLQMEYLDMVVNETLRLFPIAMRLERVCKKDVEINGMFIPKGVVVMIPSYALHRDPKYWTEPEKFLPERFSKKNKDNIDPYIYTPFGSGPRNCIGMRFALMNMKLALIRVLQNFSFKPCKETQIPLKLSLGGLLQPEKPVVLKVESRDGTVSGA

SMILES | Potency [1] | activity change, negative = inhibition [2] | activity change, negative = inhibition [3] | activity, negative = inhibition [4] | Potency [5] | Potency [6] | outcome [7] | Potency [8] | activation [9] | activity change, negative = inhibition [10] | max response [10, 17] [%] | max response [10, 18] [%] | Potency [11] | Potency [12] | Potency [13] | Potency [14] | Potency [15] | Potency [16]
COc1ccc(Oc2ncc3nc(-c4ccc(OC)cc4)c(=O)n(C4CC4)c3n2)cc1 | > 11.4 µM (inactive) | -17.1% (inactive) | 18.7% (inactive) | -1.53% (inactive) | > 9.22 µM (inactive) | > 46 µM (inactive) | inactive | inactive | 12.9% (inactive) | -0.219% (inactive) | 4.42 | -0.829 | inactive | inactive | inactive | inactive | inactive | –
COc1ncc2nc(-c3ccc(F)cc3)c(=O)n(C3CC3)c2n1 | > 11.4 µM (inactive) | -9.24% (inactive) | -21.4% (inactive) | -4.24% (inactive) | > 9.22 µM (inactive) | > 46 µM (inactive) | inactive | inactive | – | 4.43% (inactive) | 16.8 | 19.3 | inactive | inactive | inactive | inactive | inactive | –
CNc1ncncc1-c1c(C)noc1C | > 11.4 µM (inactive) | -14.2% (inactive) | -0.793% (inactive) | 11.7% (inactive) | > 46 µM (inactive) | > 46 µM (inactive) | inactive | inactive | – | 7.32% (inactive) | 37 | 45.6 | inactive | inactive | inactive | inactive | inactive | –
O=c1c(CCc2ccccc2)nc2cnc(N3CCOCC3)nc2n1Cc1cccs1 | > 11.4 µM (inactive) | -2.34% (inactive) | -3.56% (inactive) | 2.46% (inactive) | > 9.22 µM (inactive) | > 46 µM (inactive) | inactive | – | – | 8.99% (inactive) | 7.22 | 18.4 | inactive | inactive | inactive | inactive | inactive | –
Cc1noc(C)c1-c1cc(NCCN2CCOCC2)ncn1 | > 11.4 µM (inactive) | 27.9% (inactive) | 20.1% (inactive) | 0.606% (inactive) | > 46 µM (inactive) | > 46 µM (inactive) | inactive | inactive | – | 6.08% (inactive) | 23.5 | 29.1 | 25.1 µM (active) | 22.4 µM (active) | inactive | inactive | inactive | –
O=c1cnc2cncnc2n1Cc1ccc(F)cc1 | > 11.4 µM (inactive) | 8.77% (inactive) | -27.6% (inactive) | -8.63% (inactive) | > 9.22 µM (inactive) | > 46 µM (inactive) | inactive | – | – | -2.55% (inactive) | -3.3 | -6.15 | inactive | inactive | inactive | inactive | inactive | inactive
Cc1nc2cnc(OCc3ccccc3)nc2n(C)c1=O | > 11.4 µM (inactive) | -10% (inactive) | -3.24% (inactive) | -5.11% (inactive) | > 9.22 µM (inactive) | – | inactive | inactive | – | 7.08% (inactive) | 13.5 | 17.9 | inactive | inactive | inactive | inactive | inactive | –
Cc1cnc(CNc2ncncc2-c2cccnc2)cn1 | > 11.4 µM (inactive) | 12.8% (inactive) | -0.272% (inactive) | 0.806% (inactive) | > 46 µM (inactive) | – | inactive | inactive | – | 5.94% (inactive) | 29.4 | 33.4 | inactive | inactive | inactive | inactive | inactive | –
COCCn1c(=O)c(-c2cn(C)c3ccccc23)nc2cnc(N3CCOCC3)nc21 | > 11.4 µM (inactive) | -12.3% (inactive) | 5.44% (inactive) | -11.9% (inactive) | > 9.22 µM (inactive) | > 46 µM (inactive) | inactive | inactive | – | 4.05% (inactive) | 6.29 | 8.52 | inactive | inactive | inactive | inactive | inactive | –
O=c1c(-c2cc(F)cc(F)c2)nc2cncnc2n1Cc1ccccc1 | > 11.4 µM (inactive) | 16.7% (inactive) | -18% (inactive) | -8.19% (inactive) | > 9.22 µM (inactive) | – | – | – | – | 2.57% (inactive) | -10.3 | -10.6 | inactive | inactive | inactive | inactive | inactive | –
COc1ncc2nc(-c3ccc(F)cc3)c(=O)n(-c3ccccc3)c2n1 | > 11.4 µM (inactive) | -5.39% (inactive) | -7.66% (inactive) | -2.33% (inactive) | > 9.22 µM (inactive) | > 46 µM (inactive) | inactive | inactive | – | 2.16% (inactive) | -0.95 | -1.99 | inactive | inactive | inactive | inactive | inactive | –
CN1CCN(c2cc(-c3ccoc3)ncn2)CC1 | > 11.4 µM (inactive) | -1.21% (inactive) | -3.33% (inactive) | 8.56% (inactive) | > 46 µM (inactive) | > 46 µM (inactive) | inactive | inactive | – | 6.62% (inactive) | 23 | 27.8 | inactive | inactive | inactive | inactive | inactive | –
